In the supplement of paper PMC3334620:
The full ranking holds about 33,000 sequences; the median of “E-score (-0.5 to 0.5)” is about -0.032, and the highest 2% start at about 0.36. Many of the other results were omitted from the sample, so the highest values are more common in it than they were.

molecular target: T1, Sko1 (UniProt Q02100); assay: PBM E-score (8-mer binding enrichment) (E-score (-0.5 to 0.5)); higher = stronger / more preferred TF binding; settings: protein concentration: 200 nM; construct: GST-full length
T1 sequence: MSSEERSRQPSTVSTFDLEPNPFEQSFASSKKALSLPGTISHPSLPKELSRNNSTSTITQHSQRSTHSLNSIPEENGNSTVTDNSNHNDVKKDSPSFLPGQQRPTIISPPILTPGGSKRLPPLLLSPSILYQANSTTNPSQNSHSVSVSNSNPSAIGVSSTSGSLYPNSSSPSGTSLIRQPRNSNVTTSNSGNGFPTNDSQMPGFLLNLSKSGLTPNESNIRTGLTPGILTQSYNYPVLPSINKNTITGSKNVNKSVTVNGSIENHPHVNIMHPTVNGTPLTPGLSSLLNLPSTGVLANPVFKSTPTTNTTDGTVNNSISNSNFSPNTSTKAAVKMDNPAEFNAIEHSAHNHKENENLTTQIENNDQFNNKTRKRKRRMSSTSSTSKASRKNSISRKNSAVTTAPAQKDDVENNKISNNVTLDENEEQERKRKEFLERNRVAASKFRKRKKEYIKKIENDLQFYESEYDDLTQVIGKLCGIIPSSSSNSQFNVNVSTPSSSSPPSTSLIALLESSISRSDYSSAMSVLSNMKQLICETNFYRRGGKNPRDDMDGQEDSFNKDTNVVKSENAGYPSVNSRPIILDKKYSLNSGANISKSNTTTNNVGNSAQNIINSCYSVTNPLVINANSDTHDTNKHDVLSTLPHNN
Outline: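 Masliner-normalised scans of fluorescent anti-GST signal were the basis for scoring. That signal came from GST-tagged yeast transcription factors applied at about 100-200 nM to double-stranded universal all-10-mer Agilent arrays on fresh or once-stripped slides. Each ungapped eight-base word, pooled with its reverse complement, received an E-score from the Universal PBM Analysis Suite.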

Row | Sequence | PBM E-score
1 | CGGGGCGC | -0.313
2 | CCGGACTC | -0.16
3 | CTAACGAA | 0.0318
4 | CTCGTACC | 0.123
5 | CCGTAGAA | -0.14
6 | AGGGCGAT | -0.0344
7 | TAACATCA | 0.367
8 | CCGCTTCC | -0.273
9 | AACCCAGC | -0.247
10 | GACGTAGC | 0.436
11 | AACGAGTG | 0.0243
12 | TACGTGCA | 0.423
13 | ATTGCGAG | -0.0027
14 | CACTGCAG | -0.064
15 | GCACGCAA | 0.252
16 | ACGTGCAT | 0.396
17 | AGCGTAAT | 0.366
18 | AGGTAGAT | -0.0309
19 | CAAACGCA | 0.0771
20 | AGATATTC | 0.0644
21 | CGCATACA | 0.0477
22 | CCTATAGG | -0.205
23 | CCGCGGGA | -0.201
24 | CACTGACA | 0.0149
25 | GGAAATAC | 0.148

Row | Sequence | PBM E-score
26 | ATCCTGTC | -0.0275
27 | ACGTGGCG | 0.368
28 | CCGATTCC | -0.0807
29 | ATAAGGAG | -0.159
30 | AGTATATA | 0.254
31 | GTTTTCTA | 0.201
32 | CCATGACC | -0.0889
33 | ACATCAGT | 0.179
34 | AGGCTTGA | -0.0134
35 | CGTCAGAC | 0.394
36 | CCGTGTAC | -0.0602
37 | CGTATACA | 0.372
38 | TGATAGAA | 0.0834
39 | ACCGTACT | 0.00383
40 | AGGTAGGG | -0.137
41 | GAGCCCTC | -0.351
42 | CAACAGTA | -0.0581
43 | GTACCTGA | 0.16
44 | CAAACCAG | -0.071
45 | CTAATTGC | 0.104
46 | CACTGATG | 0.0771
47 | ACATACGG | 0.0483
48 | AGTACGAG | 0.00509
49 | TAACGGCA | 0.0289
50 | GTGTTCTA | 0.0982

Row | Sequence | PBM E-score
51 | GCATCGCA | -0.35
52 | CACGTTCA | 0.171
53 | CCTGTGTA | -0.0155
54 | TAACGTGA | 0.274
55 | AGTAAGGC | -0.0198
56 | ATGACAAA | 0.154
57 | CAACGTGA | 0.182
58 | ACGTAGTG | 0.452
59 | AAGTGACT | -0.0253
60 | ACGTAAAT | 0.463
61 | GACGTGAC | 0.432
62 | CAGACGCA | 0.055
63 | AGGTGGTG | -0.0259
64 | GACCAACA | 0.17
65 | ACCTATCT | -0.0547
66 | AACGTCAT | 0.493
67 | GCGTTTTA | 0.125
68 | CGTATGAA | 0.361
69 | ACGCCAAA | 0.0451
70 | GGTACGTA | 0.454
71 | CAAGGCAA | -0.136
72 | ACGTCCAT | 0.39
73 | GTAACTGA | 0.126
74 | CTTGAATC | -0.0656
75 | CGCCTGAC | 0.0438

Row | Sequence | PBM E-score
76 | CGTCAGAG | 0.429
77 | AAGTGACG | 0.445
78 | CACTATCG | -0.0728
79 | ACTCGTCA | 0.404
80 | ACGTTATA | 0.426
81 | CGTGACGA | 0.411
82 | ACAACGTG | 0.218
83 | ACGTTTTC | 0.396
84 | CTAGGGTA | -0.161
85 | AGTACATC | 0.142
86 | AAAATGAT | 0.246
87 | GTAGTTGA | 0.173
88 | ACCACGGA | -0.247
89 | ACACGTCA | 0.489
90 | CCCTGGAC | -0.188
91 | ATTCGACA | -0.09
92 | ATGTCCAA | 0.0296
93 | TAGTTCAA | 0.0959
94 | GCACGTGC | 0.296
95 | CTTCCTGC | -0.256
96 | AATCGTCT | 0.0851
97 | GCAATGAC | 0.374
98 | AGACGTAG | 0.382
99 | CCTATTTC | 0.0978
100 | ATACATCA | 0.382

Row | Sequence | PBM E-score
101 | TCTGGCAA | -0.261
102 | CACAGTCA | -0.095
103 | AAGACCTG | -0.147
104 | GCAGTAGA | -0.0999
105 | AACTGACT | -0.0679
106 | ACCTACGT | 0.444
107 | ATATTACA | 0.175
108 | CGTCAAAA | 0.36
109 | AGGTAACT | 0.0427
110 | CACCACCG | -0.248
111 | CACGCGTC | 0.291
112 | CAGCGAGG | -0.233
113 | CGTAACTC | 0.331
114 | ACGTCAAA | 0.447
115 | ACCTGGCG | -0.109
116 | CTTGCGTC | 0.27
117 | CATTTACA | 0.103
118 | GACGTGCC | 0.266
119 | AACTAATT | 0.182
120 | GCGATGAA | -0.0296
121 | ACGCAACT | 0.355
122 | AGATGCAC | -0.0198
123 | ACTAGTGC | -0.13
124 | GCGTGCCA | -0.151
125 | AGGTAGTG | -0.0666

Row | Sequence | PBM E-score
126 | AATTTCAG | 0.0849
127 | CTTACGCC | 0.193
128 | CTCATTGA | -0.0333
129 | GTTACTGA | 0.173
130 | GTCAACCA | 0.0809
131 | CGAATGAC | 0.351
132 | AAGATCGT | 0.0795
133 | CAAACGTC | 0.329
134 | CAGGGTCG | -0.241
135 | CGCAAGCA | 0.0501
136 | GCGCAACC | -0.162
137 | AACGTCTC | 0.111
138 | ATTCACGG | 0.095
139 | CAGCATGC | -0.0382
140 | GGGACAAA | -0.0851
141 | ATACTTTC | 0.0725
142 | CGTTACGC | 0.362
143 | CATACGTC | 0.466
144 | AAAGAACG | 0.143
145 | GTACATTA | 0.295
146 | ATAATATA | 0.268
147 | AGGTGTTC | -0.0318
148 | CACTTCCA | 0.109
149 | GCGTACAC | 0.213
150 | ACGTTGTA | 0.394

Row | Sequence | PBM E-score
151 | AGGATGTG | -0.206
152 | CGTTTTAC | 0.209
153 | CCAGTACG | 0.215
154 | GCGCGTAA | 0.336
155 | AACTGGTC | -0.112
156 | CTGACGGA | 0.0532
157 | CATTAGCC | -0.188
158 | CTTTACGA | 0.218
159 | TGGCGGAA | -0.102
160 | ATATTTCG | 0.235
161 | CTGGTCTC | -0.342
162 | CATGACTA | 0.0134
163 | AGCGAAGC | -0.0755
164 | AGTCGGAA | -0.0901
165 | CCGTACCG | -0.208
166 | CAGGCCCC | -0.271
167 | GGACGTAA | 0.426
168 | GCGTCACA | 0.406
169 | ATTCGAAG | 0.0402
170 | AAAACGTC | 0.409
171 | TCGCGTCA | 0.408
172 | GGCGTAGA | 0.118
